Results filed as inconclusive are left out. The source made the active and inactive calls. Calls come from the whole dose curve; as a rule, active = well fitted activation curve with a large enough effect; inconclusive = small, poorly fitted or top-dose-only effect; inactive = no such curve, though single readings can be large or run the other way.

Here are results for 32 compounds from PubChem BioAssay (NCATS).
% is set by controls: 0 for no effect and ±100 for the full control effect; potency is the fitted concentration of half-maximal effect.

The target in this assay is Rap guanine nucleotide exchange factor 4 (Homo sapiens) (UniProt Q8WZA2). Kind of assay: Confirmatory qHTS for agonist of cAMP-regulated guanine nucleotide exchange factor 4 (EPAC2) (AID 1645884). Note: nearly all actives have a fitted effect of over 65% in size. The note with it: EPAC2 GEF activity, Rap1B-BODIPY-GDP fluorescence; series mostly up to 154 µM; activation: at the top concentration.
Chain of Rap guanine nucleotide exchange factor 4 (Homo sapiens) (Q8WZA2 whole entry, looked up): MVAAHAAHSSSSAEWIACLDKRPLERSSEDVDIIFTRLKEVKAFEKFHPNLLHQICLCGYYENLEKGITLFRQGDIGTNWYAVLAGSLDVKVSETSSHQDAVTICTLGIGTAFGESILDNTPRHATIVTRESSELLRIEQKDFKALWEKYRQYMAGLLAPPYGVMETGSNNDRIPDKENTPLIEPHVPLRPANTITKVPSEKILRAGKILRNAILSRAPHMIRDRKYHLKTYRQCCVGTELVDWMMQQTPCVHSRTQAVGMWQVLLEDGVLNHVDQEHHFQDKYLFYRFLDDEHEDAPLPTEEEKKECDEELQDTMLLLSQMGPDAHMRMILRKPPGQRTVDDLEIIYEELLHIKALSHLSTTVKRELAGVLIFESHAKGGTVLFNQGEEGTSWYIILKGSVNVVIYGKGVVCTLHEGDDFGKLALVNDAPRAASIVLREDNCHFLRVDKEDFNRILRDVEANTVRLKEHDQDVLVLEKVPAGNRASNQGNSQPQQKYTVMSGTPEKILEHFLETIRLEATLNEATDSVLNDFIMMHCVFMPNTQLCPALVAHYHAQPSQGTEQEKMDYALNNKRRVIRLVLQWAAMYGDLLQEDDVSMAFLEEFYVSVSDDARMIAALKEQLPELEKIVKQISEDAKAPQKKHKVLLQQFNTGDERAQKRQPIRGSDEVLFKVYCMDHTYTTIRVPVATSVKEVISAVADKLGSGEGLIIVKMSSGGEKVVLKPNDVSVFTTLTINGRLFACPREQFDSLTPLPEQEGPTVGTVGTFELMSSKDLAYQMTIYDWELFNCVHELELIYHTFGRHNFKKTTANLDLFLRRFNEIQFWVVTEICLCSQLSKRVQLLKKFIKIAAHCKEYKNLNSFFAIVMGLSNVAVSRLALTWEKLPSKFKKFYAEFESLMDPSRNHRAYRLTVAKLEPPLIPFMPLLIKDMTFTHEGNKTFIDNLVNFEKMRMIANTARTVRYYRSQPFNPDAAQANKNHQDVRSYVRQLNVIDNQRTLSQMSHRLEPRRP
As for `O=C(c1ccccc1)N1CCN(CCc2ccccn2)CC1`, the “activation” value is -14.7% [at 83.8 µM, percent relative to cAMP agonist control] (inactive).

In the case of `Cc1ccnc(NS(=O)(=O)c2ccc(NC(=O)Cc3c(F)cccc3Cl)cc2)n1`, the “activation” value was -2.09% (inactive).

As to `CN1N=C(C(C)(C)C)CC1=O`, the “activation” value is 0.54% (inactive).

With `COc1cc(/C=C2\SC(=S)N(NS(=O)(=O)c3ccc(C)cc3)C2=O)ccc1O`, the activation was 2.55% [at 17.1 µM, percent relative to cAMP agonist control] (inactive).

Turning to `CCOc1ccc(/C(C)=N/NC(=O)C(OC)c2ccccc2)cc1` (configuration not stated), the “activation” value was 7.87% (inactive).

`O=C(/C=C/c1ccc(Cl)cc1)Nc1nccs1`: the activation was 2.3% [at 17.1 µM, percent relative to cAMP agonist control] (inactive).

As to `Cc1ccc(Cl)cc1NC(=O)c1ccccc1OCC(=O)Nc1ccc(Cl)cc1`, the activation is 0.829% [at 17.1 µM, percent relative to cAMP agonist control] (inactive).

As for `CCNC(=O)COc1ccc(/C=C2\COc3ccccc3C2=O)cc1OC`, the activation was 4.45% [at 17.1 µM, percent relative to cAMP agonist control] (inactive).

For the compound `CCOC(=O)c1c(C)nc2sc(C(N)=O)c(N)c2c1-c1ccccc1`, the activation is -0.736% [at 17.1 µM, percent relative to cAMP agonist control] (inactive).

Consider `O=C(O)c1ccccc1NS(=O)(=O)c1ccc(N/N=C/c2ccc(O)c(O)c2)c([N+](=O)[O-])c1`, for which the activation is -3.03% [at 17.1 µM, percent relative to cAMP agonist control] (inactive).

On to `Cc1ccc(NC(=O)c2ccc(Cl)c(S(=O)(=O)N3CCc4ccccc43)c2)nc1`, for which the “activation” value is 19.7% (inactive).

`COc1ccc(-c2onc3ccc(C(C)=O)cc23)cc1`: the Potency was 79.4 µM (active).

As to `COC(=O)c1cc2sccc2n1Cc1c(C)cc(C)cc1C`, the “activation” value is -6.33% [at 83.8 µM, percent relative to cAMP agonist control] (inactive).

On to `CCOc1ccc(N2CC(c3nc4ccccc4n3Cc3cccc(Cl)c3)CC2=O)cc1` (configuration not stated), for which the “activation” value is 5.98% [at 83.8 µM, percent relative to cAMP agonist control] (inactive).

Consider `Cc1cc(-c2ccc(Br)s2)nc(-n2cccc2)n1`, for which the “activation” value is 3.87% (inactive).

In the case of `O=C(Nc1cccc(Cl)c1)N(Cc1nc2ccccc2c(=O)[nH]1)Cc1cccs1`, the activation is 5.3% [at 17.1 µM, percent relative to cAMP agonist control] (inactive).

In the case of `C/C(=N\N1C(=O)c2ccccc2NC1c1ccco1)c1ccccc1O` (configuration not stated), the “activation” value is 17% (inactive).

As to `CCc1nnc(NS(=O)(=O)c2ccc(Nc3ccc([N+](=O)[O-])c4nonc34)cc2)s1`, the “activation” value was -25.1% (inactive).

On to `CCOC(=O)c1ccccc1-c1csc(NS(=O)(=O)c2ccc(Cl)cc2)n1`, for which the activation was 4% [at 17.1 µM, percent relative to cAMP agonist control] (inactive).

`CC(OC(=O)CCN1C(=O)C2CC=CCC2C1=O)C(=O)Nc1cccc(C#N)c1` (configuration not stated): the activation is 3.57% [at 17.1 µM, percent relative to cAMP agonist control] (inactive).

Regarding `CC(C)c1ccc(NS(=O)(=O)c2cn(C)c(=O)n(C)c2=O)cc1`, the “activation” value was 16.3% (inactive).

`CN(C)c1nc(Oc2ccc(=O)[nH]n2)nc(N2CCOCC2)n1`: the “activation” value was 8.34% (inactive).

As for `Cc1ccc(NC(=O)c2ccc(Cl)cc2Cl)c(C(=O)c2ccccc2)c1`, the “activation” value is -12.7% [at 83.8 µM, percent relative to cAMP agonist control] (inactive).

`CC(C)(CNC(=O)Cc1ccc(NS(=O)(=O)c2cccc(C(F)(F)F)c2)cc1)N1CCOCC1`: the activation is 1.17% [at 17.1 µM, percent relative to cAMP agonist control] (inactive).

With `C#CCOCCOCCOCCNc1nc(N2CCN(C(=O)[C@H](Cc3cc4ccccc4[nH]3)n3cc([C@@H](N)Cc4ccc(O)cc4)nn3)CC2)nc(N2CCN(C(=O)[C@H](Cc3cc4ccccc4[nH]3)n3cc([C@@H](N)CC(C)C)nn3)CC2)n1`, the activation was -1.86% [at 17.1 µM, percent relative to cAMP agonist control] (inactive).

In the case of `O=c1[nH]c([N+](=O)[O-])nn1C(c1ccccc1)c1ccccc1`, the “activation” value was -2% (inactive).

As for `COc1cc(CNn2cnnc2)ccc1OCC(=O)NC(C)(C)C`, the “activation” value is 3.96% (inactive).

Regarding `CC(=O)Nc1ccc(NS(=O)(=O)c2cn(C)c(=O)n(C)c2=O)cc1`, the activation is 8.18% [at 17.1 µM, percent relative to cAMP agonist control] (inactive).

In the case of `CCc1noc(C)c1C(=O)N1CCCSC1=Nc1ccccc1C(C)C`, the “activation” value is 10.2% (inactive).

Regarding `COc1cccc(C(=O)C2=NN(C(C)=O)CC2c2ccco2)c1` (configuration not stated), the “activation” value is 9.88% (inactive).

For `COC(=O)c1c(SC)nc2ccccc2c1OCc1ccc(Br)cc1`, the “activation” value is 5.53% [at 83.8 µM, percent relative to cAMP agonist control] (inactive).

`CC(=Cc1ccccc1)C=C1SC(=S)N(CCCC(=O)Nc2ccc(C(=O)O)c(O)c2)C1=O`: the “activation” value was -15% (inactive).
